Source: PubChem BioAssay (National Center for Advancing Translational Sciences (NCATS))
KAT2A inh: qHTS Assay for Inhibitors of GCN5L2 | Histone acetyltransferase KAT2A (Homo sapiens), Q92830 | AID 504327, 2011 | GCN5L2 HAT assay, ThioGlo1 CoA-SH fluorescence | Potency, µM (doses to about 58.9 µM), without a hit: at the top dose activity change, negative = inhibition, hits mostly inhibitors | 390,000 compounds, 0.21% hits
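Compounds, pin-transferred from DMSO stocks, meet 20nM GCN5L2 for 15 min before the reaction begins with H3(1-25) peptide (75uM) and acetyl-CoA (70uM). Thiol-reactive ThioGlo1 reports CoA release over 20 min at room temperature.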
VDR inh: Inhibitors of the vitamin D receptor (VDR): qHTS; AID 504847, 2011; Potency, µM, for inactives: max response, negative = inhibition, actives largely listed as inhibitors; VDR-SRC2-3 peptide fluorescence polarization, 2 h; 400,000 compounds, 0.93% hits
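FP read-out; VDR + SRC2-3 coactivator peptide; 23 nl compound by pintool; 2 h RT incubation; reagents held at 4 deg C, protected from light.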
ALOX12 inh: Primary qHTS assay for inhibitors of human arachidonate 12S-lipoxygenase (ALOX12): Round 2; Polyunsaturated fatty acid lipoxygenase ALOX12 (Homo sapiens), P18054; purified 12hLO, xylenol orange hydroperoxide absorbance; Potency, µM (doses to about 108 µM), for the others: top-dose activity change, negative = inhibition, hits mostly inhibitors; 580,000 compounds, 1.1% hits
Target sequence (P18054 whole entry, looked up): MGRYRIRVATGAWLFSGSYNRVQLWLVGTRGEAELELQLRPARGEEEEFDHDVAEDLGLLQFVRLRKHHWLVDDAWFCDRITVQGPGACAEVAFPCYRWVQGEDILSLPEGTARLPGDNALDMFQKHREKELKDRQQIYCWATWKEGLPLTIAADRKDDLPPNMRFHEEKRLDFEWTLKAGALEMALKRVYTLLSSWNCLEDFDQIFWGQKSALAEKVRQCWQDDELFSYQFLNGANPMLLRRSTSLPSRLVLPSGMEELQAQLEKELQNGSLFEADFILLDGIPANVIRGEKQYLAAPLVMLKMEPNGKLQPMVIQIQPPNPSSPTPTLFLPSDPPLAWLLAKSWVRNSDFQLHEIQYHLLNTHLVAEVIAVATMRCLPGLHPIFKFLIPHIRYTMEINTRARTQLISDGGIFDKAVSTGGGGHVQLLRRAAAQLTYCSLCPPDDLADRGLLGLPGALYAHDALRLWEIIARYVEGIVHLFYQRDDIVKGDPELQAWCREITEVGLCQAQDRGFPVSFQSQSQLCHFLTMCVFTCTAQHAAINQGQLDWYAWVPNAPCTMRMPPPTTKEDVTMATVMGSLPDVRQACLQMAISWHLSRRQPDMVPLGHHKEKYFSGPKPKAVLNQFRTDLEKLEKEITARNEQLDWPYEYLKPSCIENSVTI
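Purified human 12hLO (150 nM final) in 25 mM Hepes, 0.01% Triton X-100, pH 7.0 was preincubated 15 min at room temperature with compound. Then 40 uM arachidonic acid was added, 30 min. Hydroperoxide was read by Fe-XO absorbance ratio 573/405 nm.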
PLK1 PBD inh: qHTS for Inhibitors of PLK1-PDB (polo-like kinase 1 - polo-box domain): Primary Screen; 360,000 compounds, 2.8% hits; Plk1 PBD binding of FITC phosphopeptide, fluorescence polarization; Serine/threonine-protein kinase PLK1 (Homo sapiens), P53350; Potency, µM, for the others: max response, negative = inhibition, usual class: inhibitors; further: series mostly up to about 57 µM; nearly all actives have a fitted effect of over 65% in size
TbPYK confirm: qHTS of Trypanosoma Brucei Inhibitors: Confirmatory Assay for Cherry-picked Compounds; Potency, µM (top dose mostly 76.9 µM), for inactives: top-dose activity change, negative = inhibition, actives largely listed as inhibitors; recombinant TbPYK, Kinase-Glo ATP luminescence; AID 720569, 2013; shares compounds with PLK1 PBD inh; 890 compounds, 67% hits; further: nearly all actives have a fitted effect of over 70% in size
TbPYK ADP-Glo: qHTS of Trypanosoma Brucei Inhibitors: Orthogonal Assay for Cherry-picked Compounds | Potency, µM (series often up to 76.9 µM), for inactives: at the highest dose activity change, negative = inhibition, most hits filed as inhibitors | recombinant TbPYK, ADP-Glo luminescence, 60 min | shares compounds with PLK1 PBD inh | 890 compounds, 62% hits | AID 720584, 2013; further: nearly all actives have a fitted effect of over 75% in size
* marks the source's active call; other numbers are inactive results; ? = inconclusive; / = no result given; ! = not active in a repeat; [ ] = another dose, or the depositor's remark. Rows were chosen to be rich in hits. Some 3% of all compounds tested hit in one or more screens of this group. The call rests on the fitted dose curve; in most records, active means well fitted curve in the direction sought with a large enough effect; inconclusive means small, poorly fitted or top-dose-only effect, or another doubt; inactive means no such curve, though single readings can be large; an effect the other way counts as inactive or inconclusive. On the % scale 0 is the no-effect control and ±100 the full control effect; potency means the concentration at half of the fitted maximal effect.

SMILES	KAT2A inh	VDR inh	ALOX12 inh	PLK1 PBD inh	TbPYK confirm	TbPYK ADP-Glo
O=C(O)CCC(=O)NNC(=O)c1ccc(-c2ccccc2)cc1	-4%	12%	4%	3%	/	/
Cc1ccc(C(=O)O/N=C(\N)c2ccccn2)c(Cl)c1	-3%	-9%	24%	3%	16µM*	13%
COc1ccc(CN(C)CC(=O)Nc2ccccc2C(F)(F)F)cc1	5%	20%	-14%	-1%	/	/
NC(N)=NC(N)=Nc1ccc(F)cc1	/	/	3%	/	/	/
CC1C=CCC2C(=O)N(c3cccc(C(=O)NCc4ccccc4)c3)C(=O)C12 (stereo not given)	-15%	24%	32µM*	-8%	?	?
Cn1cccc1C(=O)C(=O)Nc1cc(Cl)cc(Cl)c1	0%	?	87%	3µM*	-2%	3%
COc1ccc(N2CCN(c3nc(C(=O)N4CCC(C)CC4)cs3)CC2)cc1	/	/	-9%	/	/	/
CN(C)c1ccc(C(c2ccc(N(C)C)cc2)C(O)c2ccccc2)cc1 (stereo not given)	/	22%	?	2%	2.8µM*	?
CC(=O)OCCNc1cc(N2CCN(C)CC2)c2noc3c2c1C(=O)c1ccccc1-3	-3%	?	12%	20%	10µM*	?
COc1cc(/C=N/N=C2/NC(=O)C(CC(=O)O)S2)ccc1OCc1ccc(Cl)cc1 (stereo not given)	-4%	-26%	-16%	-23%	16µM*	35µM*
CCOC(=O)CN=C1CC(C)(C)CC2=C1Sc1ncnc(N(C)C)c1N2	-8%	-13%	?	-20%	20µM*	14µM*
O=C(Cn1nc(C(=O)O)c2ccccc2c1=O)NC(=O)c1ccc(Cl)cc1	/	/	18%	/	/	/
CC(=O)NC1=NC(=O)/C(=C/c2cn(C(C)=O)nc2-c2ccccc2)S1	-23%	?	-28%	9.5µM*	?	?
NS(=O)(=O)c1ccc(CCNC(=O)c2cncc(Br)c2)cc1	39%	?	-29%	3µM*	4%	-2%
CS(=O)(=O)c1sc2nc(-c3cccs3)cc(-c3ccccc3)c2c1N	?	?	0%	8.4µM*	?	35µM*
O=c1ccc2nc3ccccc3sc-2c1	/	/	?	21µM*	13µM*	?
S=c1[nH]nc(-c2ccccc2)n1/N=C/c1cccc(Cl)c1	-1%	-4%	-21%	-21%	/	/
Cc1c(CBr)[n+](=O)c2c(n1[O-])C(Br)CCC2Br (stereo not given)	-24%	35µM*	-14%	27µM*	1.1µM*	3.5µM*
COc1ccc(OC)c(NC(=O)c2ccccc2N(Cc2ccccc2)S(C)(=O)=O)c1	-2%	-3%	-30%	-9%	8.9µM*	14µM*
N#Cc1nc(-c2ccc(F)cc2)oc1NC1CCCCC1	/	/	4%	/	/	/
COc1ccccc1C1=NS(=O)(=O)N(C)C(C(=O)N2CCCCC2C)=C1 (stereo not given)	/	/	-1%	/	/	/
O=C(O)C(c1c[nH]c2ccccc12)N1CCN(Cc2ccc(Cl)cc2Cl)CC1 (stereo not given)	/	/	-5%	/	/	/
Cc1cccc(OCC(=O)OC(C)CN2CCCCC2)c1 (stereo not given)	-24%	6%	4%	4%	/	/
Clc1nssc1=Nc1ccc(Br)cc1	8.9µM*	35µM*	4µM*	2.1µM*	8.9µM*	11µM*
Cc1snc(SCC(=O)c2ccc([N+](=O)[O-])cc2)c1C#N	6.3µM*	?	?	9.5µM*	18µM*	20µM*
SMILES	KAT2A inh	VDR inh	ALOX12 inh	PLK1 PBD inh	TbPYK confirm	TbPYK ADP-Glo
Cc1ccccc1OCCN(C)C(=O)NCc1ccc(S(N)(=O)=O)cc1	/	/	-3%	/	/	/
S=C(NCc1ccccc1)NCc1cccc(Cl)c1	1%	-2%	?	0%	/	/
Cc1ccc(Sc2ccc(C#N)cc2C)cc1C	/	/	18%	/	/	/
Cc1ccc(/C=C2\C(=O)Nc3ccccc32)o1	5%	-22%	?	-19%	?	?
COC(=O)c1ccc(OC(=O)c2ccc3c(c2)NC(=O)CS3)c(OC)c1	/	/	0%	/	/	/
O=C(O)c1cc(N=Nc2c(O)ccc3ccccc23)cc(C(=O)O)c1	?	5%	-4%	9.5µM*	7.1µM*	13µM*
c1ccc(CNCC2CCNCC2)cc1	/	/	1%	/	/	/
CC1(C)OC(=O)C(=Cc2ccc(-c3ccc(S(N)(=O)=O)cc3)o2)C(=O)O1	?	79µM*	?	1.3µM*	13µM*	16µM*
CN1CCN(c2nc(-c3ccc(Cl)s3)cs2)CC1	-8%	-12%	8.9µM*	19µM*	?	16µM*
COCCNC(=O)CCc1ncc(-c2ccc(Cl)cc2Cl)o1	/	/	65%	/	/	/
N#Cc1c(NC(=O)CSc2nc(-c3ccccc3)cc(C(F)(F)F)n2)sc2c1CCC2	-2%	-2%	-14%	?	/	/
CCc1ccccc1N=C1S/C(=C/c2ccccc2OCC(=O)N2CCOCC2)C(=O)N1C	-12%	-6%	12%	-5%	/	/
CCn1c(=O)cc(C(F)(F)F)[nH]c1=S	-24%	-5%	-59%	-12%	?	35µM*
O=C1C(c2cc(=O)c3ccccc3[nH]2)=C(O)c2ccccc21	-22%	-4%	-10%	-4%	2.8µM*	7.1µM*
S=C(NCCc1ccccc1)Nc1ccc(Nc2ccccc2)cc1	-10%	-3%	?	?	/	/
Cc1ccc(N2CSC3=C(C#N)C(c4cccs4)CC(=O)N3C2)cc1 (stereo not given)	?	79µM*	?	15µM*	2.5µM*	1.6µM*
O=C(CSc1ccc(-c2ccco2)nn1)c1ccccc1	39%	-30%	-18%	?	?	32µM*
O=C(CN1CCN(c2ccc(O)cc2)CC1)Nc1ccc2c(c1)OCCO2	1%	-18%	?	10%	22µM*	32µM*
CCCCC(=O)N(Cc1ccc2c(c1)OCO2)Cc1nc2ccccc2c(=O)[nH]1	1%	?	?	6.7µM*	7%	2%
COc1cccc(NC(=S)NCc2ccc3c(c2)cc(C)n3C)c1	-3%	8%	?	6%	/	/
CC1COCC(C)N1C1=C(Cl)C(=O)c2ccccc2C1=O (stereo not given)	/	?	?	13µM*	?	?
COc1cccc(CN2CCc3c(cc(C(=O)Nc4ccccc4)n3C)C2)c1	/	/	4%	/	/	/
O=c1[nH]c2sc3c(c2c2nncn12)CCCC3	0%	2%	-16%	-26%	?	35µM*
N#CC(=Cc1ccc(O)c(O)c1)C(=O)NCc1ccccc1	/	/	27%[57.4 µM]	/	/	/
